From paper PMC4081100, “A DNA-binding-site landscape and regulatory network analysis for NAC transcription factors in Arabidopsis thaliana”

Legend:
Experiment in all cases: universal protein binding microarray (PBM); transcription factors of Arabidopsis thaliana; high values mean tight binding
GST-ANAC092(1-176) = target: T1, GST-ANAC092(1-176) (Arabidopsis thaliana, UniProt Q9FKA0 1-176); conditions: protein: recombinant; tags: GST; chain copies: 2; dsDNA, one strand shown
T1 sequence: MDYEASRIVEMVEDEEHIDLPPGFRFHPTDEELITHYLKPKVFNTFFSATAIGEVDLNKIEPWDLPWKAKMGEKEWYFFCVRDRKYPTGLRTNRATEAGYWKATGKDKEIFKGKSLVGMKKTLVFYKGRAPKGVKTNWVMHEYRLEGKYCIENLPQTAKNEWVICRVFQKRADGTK
In short: (§1)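 Each value is a normalised enrichment score (E-score) describing binding. The GST-tagged proteins, NAC-domain, full-length or DNA-binding-domain, were induced in cells (zinc-finger proteins with zinc acetate added) and purified on glutathione–Sepharose 4B. They were applied at 200 to 500 nM final, in duplicate, to double-stranded custom all-10-mer Agilent 4 × 180K arrays, and gapped and ungapped 8-mers were scored.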

GST-NTL6(1-168) = GST-NTL6(1-168) (Arabidopsis thaliana, UniProt Q9SCK6 1-168); conditions: protein: recombinant; tags: GST; chain copies: 2; dsDNA, one strand shown
In short: as §1

GST-ANAC019 NAC domain = target: T2, GST-ANAC019 NAC domain (Arabidopsis thaliana, UniProt Q9C932 14-162); conditions: protein: recombinant; tags: GST; chain copies: 2; dsDNA, one strand shown
T2 sequence: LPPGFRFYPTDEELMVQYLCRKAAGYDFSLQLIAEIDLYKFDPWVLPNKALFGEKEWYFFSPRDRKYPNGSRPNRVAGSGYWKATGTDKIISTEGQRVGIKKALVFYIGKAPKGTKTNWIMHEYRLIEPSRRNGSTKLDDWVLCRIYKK
In short: as §1

GST-ANAC055(1-171) = target: T3, GST-ANAC055(1-171) (Arabidopsis thaliana, UniProt Q9LDY8 1-171); conditions: protein: recombinant; tags: GST; chain copies: 2; dsDNA, one strand shown
T3 sequence: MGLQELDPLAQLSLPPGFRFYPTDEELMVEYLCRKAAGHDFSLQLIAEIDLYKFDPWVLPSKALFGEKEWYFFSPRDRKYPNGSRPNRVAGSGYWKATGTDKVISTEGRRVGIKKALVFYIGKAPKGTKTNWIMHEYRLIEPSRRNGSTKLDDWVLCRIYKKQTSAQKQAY
In short: as §1

GST-ATAF1 NAC domain = target: T4, GST-ATAF1 NAC domain (Arabidopsis thaliana, UniProt Q39013 7-158); conditions: protein: recombinant; tags: GST; chain copies: 2; dsDNA, one strand shown
T4 sequence: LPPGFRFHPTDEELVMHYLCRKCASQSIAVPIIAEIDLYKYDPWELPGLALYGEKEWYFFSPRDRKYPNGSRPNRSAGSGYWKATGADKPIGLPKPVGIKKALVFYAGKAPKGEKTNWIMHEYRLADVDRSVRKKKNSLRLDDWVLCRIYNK
In short: as §1

[1] = target: T5, GST-ANAC092(1-285) full length (Arabidopsis thaliana, UniProt Q9FKA0 1-285); conditions: protein: recombinant; tags: GST; chain copies: 2; dsDNA, one strand shown
T5 sequence: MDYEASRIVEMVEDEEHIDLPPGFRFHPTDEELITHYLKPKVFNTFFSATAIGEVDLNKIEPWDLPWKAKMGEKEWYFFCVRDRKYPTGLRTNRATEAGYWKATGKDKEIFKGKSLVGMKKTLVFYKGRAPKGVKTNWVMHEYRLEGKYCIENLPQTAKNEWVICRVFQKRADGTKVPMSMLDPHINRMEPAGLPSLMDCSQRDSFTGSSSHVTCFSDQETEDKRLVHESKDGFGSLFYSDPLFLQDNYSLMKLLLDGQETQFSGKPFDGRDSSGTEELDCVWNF
In short: as §1

GST-NAP(1-166) = target: T6, GST-NAP(1-166) (Arabidopsis thaliana, UniProt O49255 1-166); conditions: protein: recombinant; tags: GST; chain copies: 2; dsDNA, one strand shown
T6 sequence: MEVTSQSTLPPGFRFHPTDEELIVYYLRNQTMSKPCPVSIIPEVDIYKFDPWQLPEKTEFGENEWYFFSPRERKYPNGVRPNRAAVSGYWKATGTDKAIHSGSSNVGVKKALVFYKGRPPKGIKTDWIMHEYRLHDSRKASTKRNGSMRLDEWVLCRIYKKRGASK
In short: as §1

GST-NST2(1-184) = target: T7, GST-NST2(1-184) (Arabidopsis thaliana, UniProt Q9M274 1-184); conditions: protein: recombinant; tags: GST; chain copies: 2; dsDNA, one strand shown
T7 sequence: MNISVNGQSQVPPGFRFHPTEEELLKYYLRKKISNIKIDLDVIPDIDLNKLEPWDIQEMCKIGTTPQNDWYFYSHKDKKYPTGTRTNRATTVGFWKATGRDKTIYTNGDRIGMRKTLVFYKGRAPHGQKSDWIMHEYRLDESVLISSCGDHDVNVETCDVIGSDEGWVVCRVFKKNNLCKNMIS
In short: as §1

GST-NTL8 NAC domain = target: T8, GST-NTL8 NAC domain (Arabidopsis thaliana, UniProt Q9XIN7 14-156); conditions: protein: recombinant; tags: GST; chain copies: 2; dsDNA, one strand shown
T8 sequence: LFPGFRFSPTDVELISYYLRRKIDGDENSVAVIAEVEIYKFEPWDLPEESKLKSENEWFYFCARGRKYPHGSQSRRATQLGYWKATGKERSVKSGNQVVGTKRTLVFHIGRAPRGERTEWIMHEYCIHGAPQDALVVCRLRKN
In short: as §1

GST-SND1(1-203) = target: T9, GST-SND1(1-203) (Arabidopsis thaliana, UniProt Q9LPI7 1-203); conditions: protein: recombinant; tags: GST; chain copies: 2; dsDNA, one strand shown
T9 sequence: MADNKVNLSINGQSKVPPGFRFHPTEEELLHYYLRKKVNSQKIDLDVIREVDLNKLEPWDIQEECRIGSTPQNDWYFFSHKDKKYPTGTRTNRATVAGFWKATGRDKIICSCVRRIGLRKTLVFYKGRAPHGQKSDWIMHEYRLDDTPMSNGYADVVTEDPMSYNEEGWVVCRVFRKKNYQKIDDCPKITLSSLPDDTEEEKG
In short: as §1

GST-VND3 NAC domain = target: T10, GST-VND3 NAC domain (Arabidopsis thaliana, UniProt Q9FH59 12-162); conditions: protein: recombinant; tags: GST; chain copies: 2; dsDNA, one strand shown
T10 sequence: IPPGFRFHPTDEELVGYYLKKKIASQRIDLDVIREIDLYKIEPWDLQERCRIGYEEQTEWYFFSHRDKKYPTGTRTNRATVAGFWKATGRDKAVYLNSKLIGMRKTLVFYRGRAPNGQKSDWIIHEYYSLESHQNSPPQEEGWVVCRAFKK
In short: as §1

GST-VND7 NAC domain = target: T11, GST-VND7 NAC domain (Arabidopsis thaliana, UniProt Q9C8W9 9-158); conditions: protein: recombinant; tags: GST; chain copies: 2; dsDNA, one strand shown
T11 sequence: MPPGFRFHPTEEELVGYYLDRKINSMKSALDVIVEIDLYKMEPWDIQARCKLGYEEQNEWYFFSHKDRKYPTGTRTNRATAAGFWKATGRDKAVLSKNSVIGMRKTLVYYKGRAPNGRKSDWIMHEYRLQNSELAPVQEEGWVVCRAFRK
In short: as §1

GST-WRKY1(266-371) = GST-WRKY1(266-371) (Arabidopsis thaliana, UniProt Q9SI37 266-371); conditions: protein: recombinant; tags: GST; dsDNA, one strand shown
In short: as §1

Sequence of GST-WRKY1(266-371) (Q9SI37 266-371): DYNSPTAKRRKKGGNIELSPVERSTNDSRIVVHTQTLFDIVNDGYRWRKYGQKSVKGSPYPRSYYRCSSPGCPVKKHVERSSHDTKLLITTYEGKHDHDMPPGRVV
Sequence of GST-NTL6(1-168) (Q9SCK6 1-168): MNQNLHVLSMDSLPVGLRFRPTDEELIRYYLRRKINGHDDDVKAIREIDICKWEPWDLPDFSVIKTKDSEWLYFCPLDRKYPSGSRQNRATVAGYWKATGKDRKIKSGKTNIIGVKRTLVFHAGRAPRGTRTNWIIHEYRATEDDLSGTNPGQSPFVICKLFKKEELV

| Sequence | binding signal (GST-ANAC092(1-176)) | binding signal (GST-NTL6(1-168)) | binding signal (GST-ANAC019 NAC domain) | binding signal (GST-ANAC055(1-171)) | binding signal (GST-ATAF1 NAC domain) | binding signal [1] | binding signal (GST-NAP(1-166)) | binding signal (GST-NST2(1-184)) | binding signal (GST-NTL8 NAC domain) | binding signal (GST-SND1(1-203)) | binding signal (GST-VND3 NAC domain) | binding signal (GST-VND7 NAC domain) | binding signal (GST-WRKY1(266-371)) |
| --- | --- | --- | --- | --- | --- | --- | --- | --- | --- | --- | --- | --- | --- |
| TCACGCAA | 0.488 E-score | 0.0728 E-score | 0.467 E-score | 0.398 E-score | 0.336 E-score | 0.488 E-score | 0.433 E-score | 0.396 E-score | 0.177 E-score | 0.473 E-score | 0.448 E-score | 0.462 E-score | 0.0966 E-score |
| GTACGTAA | 0.432 E-score | 0.174 E-score | 0.463 E-score | 0.42 E-score | 0.408 E-score | 0.441 E-score | 0.419 E-score | 0.276 E-score | 0.167 E-score | 0.337 E-score | 0.417 E-score | 0.44 E-score | 0.0843 E-score |
| AAAAGTCA | 0.142 E-score | 0.1 E-score | 0.185 E-score | 0.157 E-score | 0.241 E-score | 0.241 E-score | 0.08 E-score | 0.274 E-score | 0.128 E-score | 0.257 E-score | 0.13 E-score | 0.122 E-score | 0.461 E-score |
| CACGAAAG | 0.407 E-score | 0.109 E-score | 0.25 E-score | 0.216 E-score | 0.133 E-score | 0.411 E-score | 0.17 E-score | 0.189 E-score | 0.121 E-score | 0.184 E-score | 0.191 E-score | 0.132 E-score | 0.0838 E-score |
| GTCGCGTA | 0.307 E-score | 0.0763 E-score |  |  | 0.195 E-score | 0.414 E-score | 0.171 E-score | 0.109 E-score |  | 0.422 E-score | 0.102 E-score | 0.233 E-score | 0.145 E-score |
| GACGTAAA | 0.355 E-score |  | 0.298 E-score | 0.256 E-score | 0.365 E-score | 0.399 E-score | 0.311 E-score | 0.333 E-score |  | 0.431 E-score | 0.329 E-score | 0.204 E-score | 0.0785 E-score |
| GTCAACAC | 0.238 E-score |  | 0.138 E-score | 0.173 E-score | 0.092 E-score | 0.23 E-score | 0.163 E-score | 0.134 E-score |  | 0.134 E-score | 0.133 E-score | 0.154 E-score | 0.478 E-score |
| ATAAGTAA | 0.318 E-score | 0.434 E-score |  | 0.181 E-score | 0.246 E-score | 0.363 E-score |  | 0.29 E-score | 0.167 E-score | 0.311 E-score | 0.264 E-score | 0.18 E-score | 0.142 E-score |
| GCAAGTCA | 0.187 E-score | 0.0738 E-score |  |  | 0.0771 E-score | 0.301 E-score |  | 0.0804 E-score |  | 0.175 E-score | 0.115 E-score | 0.12 E-score | 0.423 E-score |
| ATACGTCA | 0.412 E-score |  | 0.251 E-score | 0.267 E-score | 0.345 E-score | 0.435 E-score | 0.373 E-score | 0.183 E-score |  | 0.298 E-score | 0.337 E-score | 0.322 E-score | 0.196 E-score |
| CGTATACG | 0.195 E-score |  | 0.354 E-score | 0.363 E-score | 0.407 E-score | 0.283 E-score | 0.397 E-score | 0.0918 E-score |  | 0.0859 E-score | 0.321 E-score | 0.395 E-score | 0.0731 E-score |
| CTTGCGTC | 0.337 E-score |  | 0.0715 E-score | 0.0764 E-score | 0.0507 E-score | 0.402 E-score | 0.21 E-score | 0.106 E-score |  | 0.162 E-score | 0.0748 E-score | 0.058 E-score | 0.0999 E-score |
| GACGCAAC | 0.438 E-score |  | 0.294 E-score | 0.293 E-score | 0.282 E-score | 0.457 E-score | 0.37 E-score | 0.295 E-score |  | 0.325 E-score | 0.295 E-score | 0.259 E-score | 0.0608 E-score |
